High-throughput results as filed in PubChem BioAssay.
NRP1-CendR mod: modulators of CendR peptide binding to human neuropilin-1; O14786; FAM-RPARPAR peptide binding to NRP-1, fluorescence polarization; inhibition, % at 25 µM; 0.85% of 360,000 active; AID 602438;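 active means inhibition or corrected inhibition above about 18%, plus a signal ratio from 0.5 to 1.5, limit read from the data, passing the limit was not always enough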
ADAM17 inh: inhibitors of human ADAM17; recombinant ADAM17, EDANS/DABCYL FRET peptide cleavage; inhibition, % at 6.95 µM; 0.83% of 370,000 active; AID 720648;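 active means inhibition above the mean of compounds lying between control limits plus 3 SD, set per campaign, cut at about 8.5% in these data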;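 further: 0% = DMSO-only wells as the low control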
APOBEC3A inh: inhibitors of human APOBEC3A DNA deaminase; recombinant A3A, FAM/TAMRA ssDNA deamination fluorescence; inhibition, % at 20 µM; 0.41% of 330,000 active; P31941;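 active means at least 40% inhibition at 20 µM here, with at most 30% in a related deaminase screen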;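 further: plate controls were A3A with DMSO for no effect and wells lacking A3A enzyme for full effect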
Target sequence (P31941 whole entry, looked up): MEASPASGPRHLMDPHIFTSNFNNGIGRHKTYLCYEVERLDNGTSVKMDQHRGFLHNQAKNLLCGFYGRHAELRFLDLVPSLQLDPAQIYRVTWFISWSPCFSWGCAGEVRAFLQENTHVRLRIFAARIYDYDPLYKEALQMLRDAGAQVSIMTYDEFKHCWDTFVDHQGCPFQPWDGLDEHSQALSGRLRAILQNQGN
APOBEC3G inh: blocks human APOBEC3G single-stranded DNA deamination | inhibition, % at 20 µM | Q9HC16 | 0.28% of 330,000 active | AID 493012 | recombinant A3G, ssDNA deamination FAM/TAMRA fluorescence;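 active means inhibition of at least 40% at 20 µM, with no more than 30% in the related APOBEC3A deaminase screen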;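 further: plate controls were DMSO wells with A3G for no effect and wells lacking A3G enzyme for full effect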
Target sequence (Q9HC16 whole entry, looked up): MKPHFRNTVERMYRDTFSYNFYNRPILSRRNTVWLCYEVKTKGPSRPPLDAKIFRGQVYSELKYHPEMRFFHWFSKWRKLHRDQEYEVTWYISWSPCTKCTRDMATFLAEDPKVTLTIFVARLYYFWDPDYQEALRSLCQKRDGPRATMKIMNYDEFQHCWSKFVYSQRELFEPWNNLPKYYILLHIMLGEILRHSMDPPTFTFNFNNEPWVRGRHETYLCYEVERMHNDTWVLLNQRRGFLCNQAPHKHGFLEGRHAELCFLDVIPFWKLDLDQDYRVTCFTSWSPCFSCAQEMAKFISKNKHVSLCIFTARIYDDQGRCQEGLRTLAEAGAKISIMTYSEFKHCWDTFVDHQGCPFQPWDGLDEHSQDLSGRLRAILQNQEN
ADAM10 inh: inhibits human ADAM10; recombinant ADAM10, EDANS/DABCYL FRET peptide cleavage, 3 h; inhibition, % at 7 µM; O14672; 0.62% of 370,000 active;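 active means inhibition above a per-campaign cutoff equal to the mean of compounds falling between control-based bounds plus 3 SD, cut at about 20% in these data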;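 further: 0% = DMSO wells while the 100% control is not disclosed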
ADAM10 confirm: human ADAM10 inhibition, confirmation | shares compounds with ADAM10 inh | ADAM10 QFRET peptide cleavage, EDANS fluorescence | inhibition, % at 6.95 µM | 1% of 2,100 active | AID 743208;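 active means inhibition above about 20% chosen separately for each screening run, limit read from the data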;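 further: 0% = DMSO wells and 100% = marimastat wells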
ADAM17 ctr: ADAM17 inhibition, counter-screen for ADAM10 exosite hits | ADAM17 QFRET peptide cleavage, EDANS fluorescence | shares compounds with ADAM10 inh | inhibition, % at 6.95 µM | 0.5% of 2,100 active | AID 743214;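 active means mean triplicate inhibition above the solvent-only control wells' mean plus 3 SD, cut at about 12% in these data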;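 further: 0% = DMSO wells and 100% = marimastat wells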
* = called active by the depositor; x = not tested or not shown. An excerpt weighted towards active compounds, which were near 2.4% of everything screened.

SMILES | NRP1-CendR mod | ADAM17 inh | APOBEC3A inh | APOBEC3G inh | ADAM10 inh | ADAM10 confirm | ADAM17 ctr
CC(C)COc1ccc(CNC(=S)Nc2ccccc2)cc1Cl | 1 | 5 | -2 | -8 | 21* | 10 | 2
C=CCC[C@@H](Cc1ccc(F)cc1)C(=O)OC[C@H](Cc1c[nH]c2ccccc12)NC(=O)[C@@H](CC=C)CC(=O)NCCO | 6 | 7 | 2 | -3 | 25* | 1 | 0
CCCC(=O)OC[C@H]1CN(C2CCCC2)S(=O)(=O)c2c(Oc3ccc(F)cc3)cccc2O1 | x | 1 | x | x | 6 | x | x
Cc1ccc(SCCC(=O)OCC(=O)Nc2ccc(C(N)=O)cc2)cc1 | 4 | -4 | 3 | -2 | 95* | 0 | 0
O=C(Nc1ccn(Cc2c(F)c(F)cc(F)c2F)n1)c1ccc(COc2ccccc2Cl)cc1 | -10 | x | 0 | -5 | x | x | x
Oc1ccccc1-c1cc(-c2cccc(F)c2)n[nH]1 | -7 | 5 | 0 | -3 | 21* | 4 | 1
C=CCN1C(C(=O)OC)CN(Cc2cn(CCC3OCCO3)nn2)CCS1(=O)=O (centres undefined) | x | -5 | x | x | -7 | x | x
CCOC(=O)CCCNC(=O)OC1CC2CC1[C@H]1CCCCN1[C@H]2Cc1ccccc1 (some centres undefined) | x | 1 | x | x | -6 | x | x
COC(=O)C(C[N+](=O)[O-])C1=C(O)CC(C)(C)CC1=O (centres undefined) | x | -7 | x | x | -17 | x | x
COc1cc(C2c3c(-c4cc(Cl)c(C)cc4O)n[nH]c3C(=O)N2Cc2cccnc2)ccc1O (centres undefined) | 1 | 5 | 1 | -2 | 21* | 1 | -1
Cc1ccc(C(=O)Nc2ccccc2Oc2ccccc2)cc1[N+](=O)[O-] | 3 | 5 | 2 | 3 | 22* | 4 | 0
OC(c1ccc(F)c(F)c1)c1nc(-c2ccc(Cl)cc2)cs1 (centres undefined) | -13 | 7 | x | x | 20* | 4 | 1
CC(C)c1ccc(OCCCN2CCC(C(O)(c3ccccc3)c3ccccc3)CC2)cc1 | x | 3 | x | x | 12 | x | x
CCOC(=O)c1cc(-c2ccccc2C)n(CC2CC(c3ccc(OC)cc3)=NO2)n1 (centres undefined) | 5 | 8 | 0 | -6 | 23* | 1 | 0
CSCC[C@H](NC(=O)OC(C)(C)C)c1nnc(SCc2cccc(F)c2)o1 | -8 | 1 | -6 | -6 | 20* | 1 | 0
NS(=O)(=O)c1ccc(CNC(=S)NCc2ccc(Cl)cc2)cc1 | -4 | 4 | -5 | -5 | -11 | x | x
OC(c1ccccc1)(c1nc(/C=C/c2ccccc2)cs1)C(F)(F)F (centres undefined) | 3 | 7 | x | x | 21* | 8 | 3
COc1ccc(N2CCN(C(=O)CN(c3ccccc3)S(=O)(=O)c3ccc(OC)cc3)CC2)cc1 | -15 | -1 | -4 | -1 | 0 | x | x
O=C(Nc1nc(-c2ccccc2)cs1)c1ccccc1NS(=O)(=O)c1ccc(F)cc1 | -23 | -102 | 5 | -2 | -204 | x | x
O=c1[nH]c2cc(C(F)(F)F)ccc2n1-c1cc(C(F)(F)F)ccc1O | -2 | 3 | -4 | -7 | 20* | 0 | -1
Cc1ccc(CSc2nnc(CNc3ccc(F)cc3)o2)cc1 | 3 | 5 | -1 | -1 | 26* | 2 | 1
CCn1c(SCC(=O)NN=Cc2c[nH]c3ccccc23)nc2ccccc21 | x | -1 | x | x | 4 | x | x
COC(=O)C[C@@H]1CC[C@H]2[C@H](COc3ccc(NC(=O)Nc4cccc(C#N)c4)cc3C(=O)N2C)O1 | x | 1 | x | x | 1 | x | x
Cc1nnc(NC(=O)CSc2nnc(CCc3nc4ccccc4[nH]3)n2C)s1 | 8 | 1 | 0 | -4 | -1 | x | x
O=C(NN=Cc1ccco1)c1cccnc1 | x | 2 | x | x | -9 | x | x
SMILES | NRP1-CendR mod | ADAM17 inh | APOBEC3A inh | APOBEC3G inh | ADAM10 inh | ADAM10 confirm | ADAM17 ctr
CCN(CC)C(=O)C1CCCN(Cc2cccc(F)c2)C1 (centres undefined) | 6 | -1 | -2 | -5 | 79* | 1 | 0
COc1cc(NC(=O)c2ccccc2)c(C)cc1NC(=O)CSc1nnc(-c2cnccn2)n1-c1ccc(C)cc1 | x | 0 | x | x | 2 | x | x
COc1cc(/C=N/NC(=O)COc2ccc(C)cc2)ccc1OC(=O)c1cccs1 | -1 | 7 | -3 | -4 | 18 | x | x
CCC/C=N/Nc1nc2ccccc2s1 | 0 | 7 | -4 | -9 | 25* | 1 | -1
O=C1C=C(c2ccc3ncccc3c2)C[C@@H](c2ccc(Cl)cc2)C1 | 2 | 5 | -2 | -8 | 20* | 2 | 0
Cc1ccc(OCC(=O)N/N=C/c2cn(Cc3ccccc3)c3ccccc23)cc1 | 2 | 6 | -1 | -3 | 23* | 1 | 2
Cc1ccc(C)c(Oc2ccc(S(=O)(=O)N3CCN(C)CC3)cn2)c1 | 12 | -10 | -5 | -5 | 2 | x | x
CCOC(=O)CNC(=O)C(Cc1ccc2c(c1)OCO2)NC(C)=O (centres undefined) | x | -4 | x | x | -7 | x | x
CCCCNC(=O)c1ccc(Cn2c(=S)[nH]c3c([nH]c4ccc(OC)cc43)c2=O)cc1 | -12 | 0 | -3 | -9 | -19 | x | x
COc1ccc(C2(c3ccc(OC)cc3)NC(=O)N(CC(=O)Nc3ccccc3C(F)(F)F)C2=O)cc1 | 3 | 8 | -5 | -5 | 21* | 2 | 1
COc1ccc(-n2c(=S)[nH]c3cc(C(=O)NCc4cccnc4)ccc3c2=O)c(OC)c1 | 5 | 0 | 1 | -4 | 1 | x | x
CCOC(=O)[C@@H]1[C@H]2COc3ccc(Br)cc3[C@H]2N2C(=O)N(c3ccc(F)cc3)C(=O)[C@]12C | -6 | 4 | 0 | -3 | 25* | 5 | 2
O=C1CC(N2CCCC2)=NC(=O)N1c1ccc(Br)cc1 | x | -1 | x | x | -5 | x | x
COC(=O)c1ccc(-c2cc3onc(-c4ccccc4)c3c(=O)n2C)cc1 | -4 | 1 | -2 | -10 | 71* | 25* | 7
O=[N+]([O-])c1ccc(-c2nc(-c3cccs3)c(-c3cccs3)[nH]2)cc1 | -107 | 15* | -1 | -5 | 24* | 26* | 12*
Cc1ccc2c(c1)NC(=O)[C@@]1(C)[C@@H](c3ccccc3)[C@H]3COc4ccccc4[C@@H]3N1C2=O | -7 | 4 | -2 | -6 | 27* | 10 | 3
O=C(CN1CCN(S(=O)(=O)c2ccc(Br)cc2)CC1)Nc1ccc2c(c1)OCO2 | 6 | 1 | -3 | -5 | 21* | 0 | 0
O=C(NC1CCCN(Cc2ccc(Cl)cc2)C1)c1cccc(F)c1 (centres undefined) | 3 | -2 | -7 | -10 | 82* | 1 | 0
O=c1ccc(-c2ccccc2)nn1Cc1ccccc1 | -1 | -2 | x | x | -2 | x | x
